Pf growth 96h: P. falciparum growth inhibition at 96 hour, primary screen for plastid delayed-death inhibitors. P. falciparum luciferase reporter growth, 96 h. Potency, µM (titrated, usually from 28.7 µM), inactives show top-dose activity change, negative = inhibition, usual class: inhibitors. 6.9% of 320,000 active; note: potency is the fitted concentration of half-maximal effect; % is set by controls: 0 for no effect and ±100 for the full control effect
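Plates of compound plus infected erythrocytes (2% hematocrit, 0.05% parasitemia final) incubate 96 hours, 37 C, 5% CO2. Detection reagent added; reduced luminescence from the parasites' luciferase reporter flags inhibition.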
Shiga inhibitor: Shiga toxin inhibition. Vero cells, Shiga toxin protein synthesis inhibition reporter. inhibition, % at 38.7 µM. 9.2% of 290,000 active; in the data active = inhibition mostly above about 28%, no sharp cut-off; inactive = mostly below about 43%; note: 0% is about no effect
HCV inh: blocks hepatitis C virus; Huh7.5.1 HCVcc-Cre infection, luciferase reporter, 44 h; Potency, µM (series often up to 41.8 µM), for inactives: top-dose activity change, negative = inhibition, most hits filed as inhibitors; 3.4% of 340,000 active; note: potency is the fitted concentration of half-maximal effect; % is set by controls: 0 for no effect and ±100 for the full control effect
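Cells seeded at 1,000/well and cultured 4 h, then compounds added followed by HCVcc-Cre virus (~0.5 moi). After 44 h further culture, luciferase substrate was added, plates held 15 min at room temperature, and luminescence read for 15 sec.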
HCMV antiviral: inhibitors of human cytomegalovirus; activity change, negative = inhibition, % at 57.5 µM; 4.5% of 410,000 active; HFF cells, HCMV-luciferase reporter, 72 h; hits give low values; in the data active = activity change below about -60%; inconclusive = no clear call, values can overlap the other calls; inactive = above about -39%; note: % is set by controls: 0 for no effect and ±100 for the full control effect
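HFF cells seeded 16 h at 37C, treated with compounds, infected with luciferase-reporter HCMV at MOI 1 PFU/cell; luciferase read at 72 h post infection, normalized to buffer-only and Salinomycin controls.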
Cycloheximide cs: affects cycloheximide protein synthesis inhibition readout, counter-screen. max response, %. 12% of 300,000 active. cell reporter, cycloheximide protein synthesis inhibition counterscreen. AID 2314; in the data active = max response mostly above about 13%, no sharp cut-off; inactive = mostly below about 14%; note: read at 38.3 µM for the half of the compounds with a filed dose; 0% is about no effect
Pf growth 48h: P. falciparum growth inhibition at 48 hours (one generation); P. falciparum luciferase growth in erythrocytes, 48 h; AID 504832; 5.9% of 310,000 active; Potency, µM (series often up to 28.7 µM), without a hit: at the highest dose activity change, negative = inhibition, most hits filed as inhibitors; note: potency is the fitted concentration of half-maximal effect; % is set by controls: 0 for no effect and ±100 for the full control effect
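Cell-based growth assay: transgenic P. falciparum expressing firefly luciferase, cultured in red cells within RPMI 1640 containing 0.5% w/v Albumax, 24 mM bicarbonate and gentamycin. A drop in luciferase activity indicates inhibition.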
* marks the source's active call; other numbers are inactive results; [ ] = dose if it differs, or a comment. An excerpt weighted towards active compounds, which were near 21% of everything screened. Unless noted, calls come from the whole dose curve; as a rule, active = well fitted inhibition curve with a large enough effect; inconclusive = small, poorly fitted or top-dose-only effect, or another doubt; inactive = no such curve, though single readings can be large or run the other way.

Screening Cc1ccc(N(C(=O)c2ccco2)C2C=CS(=O)(=O)C2)cc1 (stereo not drawn) returned Pf growth 96h 28%, Shiga inhibitor -9, HCV inh 5%, HCMV antiviral -38, Cycloheximide cs 0 and Pf growth 48h 2%.
N#CC(=C(O)COC(=O)Cc1c[nH]c2ccccc12)c1nc2ccccc2[nH]1 was read as HCV inh -24% and HCMV antiviral -6.
For Cc1cccc(NC(=O)N2CCC(C(=O)c3ccc(F)cc3)CC2)c1 the results were Pf growth 96h 4%, Shiga inhibitor 10, HCV inh inconclusive, HCMV antiviral -64*, Cycloheximide cs 1 and Pf growth 48h -8%.
For CCOC(=O)N1CCN(C(=O)CSc2nnc(-c3ccc(C)c(C)c3)o2)CC1 the results were Pf growth 96h 9.3µM*, Shiga inhibitor 9, HCV inh 2%, HCMV antiviral -17 and Cycloheximide cs -2.
O=C(O)c1ccc(NC(=S)NC2CCCCC2)cc1 was read as Pf growth 96h inconclusive, Shiga inhibitor 10, HCV inh 28%, HCMV antiviral 2, Cycloheximide cs 7 and Pf growth 48h 26%.
For COc1ccc(-c2nc3ccc(NS(=O)(=O)c4ccc(Cl)cc4)cc3o2)cc1 the results were HCMV antiviral -4.
COc1cc(OC)cc(C(=O)NC(C(=O)NCCN(C)C)C23CC4CC(CC(C4)C2)C3)c1 (stereo not drawn) was read as Pf growth 96h 2%[5.75 µM], Shiga inhibitor -20, HCV inh 10µM*, HCMV antiviral 18, Cycloheximide cs -7 and Pf growth 48h inconclusive.
For COc1ccc(CCNCc2ccc(OCc3ccc(Cl)nc3)c(OC)c2)cc1OC the results were Pf growth 96h 12µM*, Shiga inhibitor -7, HCV inh inconclusive, HCMV antiviral -25 and Cycloheximide cs -1.
For C=CCn1c(SCC2=C(C(=O)OCC)C(C)NC(=O)N2)nnc1C1CCCCC1 (stereo not drawn) the results were Pf growth 96h 3%, Shiga inhibitor 11, HCV inh 8%, HCMV antiviral -12, Cycloheximide cs 2 and Pf growth 48h 12µM*.
For O=C(c1ccccc1)c1cc([N+](=O)[O-])ccc1N1CCCC1 the results were Pf growth 96h -25%, Shiga inhibitor -9, HCV inh inconclusive, HCMV antiviral -61*, Cycloheximide cs -7 and Pf growth 48h -1%.
For COc1ccc(OC)c(C(c2nnnn2C2CCCC2)N2CCN(c3ccc(F)cc3)CC2)c1 (stereo not drawn) the results were Pf growth 96h 24%, Shiga inhibitor 29, HCV inh inconclusive, HCMV antiviral -3, Cycloheximide cs -4 and Pf growth 48h 12µM*.
Screening CC(=O)Oc1cccc2c1C(=O)c1c(OC(C)=O)cc(C(=O)O)cc1C2=O returned Pf growth 96h 0%, Shiga inhibitor -11, HCV inh 7.1µM*, HCMV antiviral -3, Cycloheximide cs -1 and Pf growth 48h 3%.
O=S(=O)(c1cc(F)ccc1F)N1CCC2(CC1)OCCO2 was read as Pf growth 96h 0%, Shiga inhibitor 85*, HCV inh 12%, HCMV antiviral -28, Cycloheximide cs 60* and Pf growth 48h 74%.
For CCn1cc([N+](=O)[O-])c(C(=O)N2N=C(c3ccc4ccccc4c3)CC2c2ccccc2O)n1 (stereo not drawn) the results were Pf growth 96h inconclusive, Shiga inhibitor 27*, HCV inh 10µM*, HCMV antiviral 82, Cycloheximide cs 34* and Pf growth 48h 8.3µM*.
Nc1ccc(-c2nc3ncccc3o2)c(O)c1 was read as Pf growth 96h 111%, Shiga inhibitor 69*, HCV inh -26%, HCMV antiviral 51, Cycloheximide cs 21* and Pf growth 48h -3%[0.00184 µM].
COc1ccc(Nc2nc(C)nc3c2oc2ccccc23)c(OC)c1 was read as Pf growth 96h 11%, Shiga inhibitor -2, HCV inh inconclusive, HCMV antiviral -14, Cycloheximide cs -1 and Pf growth 48h 4%[0.00184 µM].
For COc1cccc(NC(=O)CSCc2nc3sc(C)c(C)c3c(=O)[nH]2)c1 the results were HCMV antiviral 7.

Assay outcomes as filed in PubChem BioAssay.
